# Many of the other results were omitted from the sample, so hits are more common in it than they were.
# TDP1 cell noCPT: qHTS for Inhibitors of human tyrosyl-DNA phosphodiesterase 1 (TDP1): qHTS in cells in absence of CPT | DT40 Tdp1-/- hTDP1 cells, no CPT, ATP luminescence, 48 h | Potency, µM (titrated, usually from 46.2 µM), most hits filed as inhibitors | hit rate 15% among 420,000 | AID 686978, 2013; further: nearly all actives have a fitted effect of over 55% in size
#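 Camptothecin absent (DMSO only). Human TDP1-complemented DT40 knockout cells, 400 cells/well, 37 °C for minimum 48 hr; ATP measured via CellTiter-Glo, 30 min dark incubation, luminescence.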
# HT1080NT lethal: kills 2HG-producing HT-1080-NT fibrosarcoma cells | HT-1080-NT fibrosarcoma viability, CellTiter-Glo ATP luminescence, 48 h | Potency, µM (titrated, usually from 46.1 µM), actives largely listed as cytotoxic | hit rate 1.6% among 360,000 | AID 686970;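 further: NT is the 2HG producing partner of a matched IDH1 knockdown line; nearly all actives have a fitted effect of over 55% in size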
#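 750 cells/well, RPMI + 5% FBS; 2 h settle, compound pin-transfer, 48 h at 37 degrees C. CellTiter-Glo 10 min RT, luminescence. Normalized to DMSO and media-only wells.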
# HT1080 IDH1KD tx: toxicity to HT-1080 IDH1 knockdown cells (counter line); HT-1080 IDH1 knockdown viability, ATP luminescence, 48 h; Potency, µM (top dose mostly 46.1 µM), most hits filed as cytotoxic; hit rate 2% among 360,000
#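 Using the IDH1-knockdown HT-1080 line run in the same batch and compound series as the NT line, viability after 48 h at 37 °C was determined by CellTiter-Glo luminescence and expressed as % activity.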
# IL1B secr inh: blocks inflammasome-driven IL-1 beta release. activity change, % at 57.5 µM. hit rate 4.7% among 360,000. THP-1 LPS/ATP IL-1B secretion, AlphaLISA, 16 h; active compounds read low; in the data active means activity change below about -50%; inconclusive means mostly about -30% to -49%
#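 THP-1 cells pretreated 1 hr with compounds (up to 57.5 uM final), then stimulated with LPS (250 ng/mL final) plus ATP (1.25 mM final); secreted IL-1B measured by AlphaLISA after 16 hr, decreased signal indicating inhibition.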
# TDP1 cell CPT: growth inhibition of DT40 Tdp1-/-;hTDP1 cells with camptothecin (screen for TDP1 inhibitors). chicken DT40 Tdp1-/-;hTDP1 cells + 20 nM CPT, ATP luminescence, 48 h. Potency, µM (doses to about 46.2 µM), usual class: inhibitors. hit rate 12% among 420,000. AID 686979; further: nearly all actives have a fitted effect of over 55% in size
#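 Chicken DT40 Tdp1-/- cells stably complemented with human TDP1 were seeded at 400 cells/well in medium containing 20 nM camptothecin, exposed to pin-transferred compounds, and grown at 37 °C for at least 48 hr. Viability was read as ATP luminescence.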
# 12-LOX inh: ALOX12 (human) lipoxygenase inhibition. purified 12hLO, xylenol orange hydroperoxide absorbance. Potency, µM (series often up to 108 µM), hits mostly inhibitors. hit rate 1.1% among 580,000. AID 1671190
# Target sequence (P18054 whole entry, looked up): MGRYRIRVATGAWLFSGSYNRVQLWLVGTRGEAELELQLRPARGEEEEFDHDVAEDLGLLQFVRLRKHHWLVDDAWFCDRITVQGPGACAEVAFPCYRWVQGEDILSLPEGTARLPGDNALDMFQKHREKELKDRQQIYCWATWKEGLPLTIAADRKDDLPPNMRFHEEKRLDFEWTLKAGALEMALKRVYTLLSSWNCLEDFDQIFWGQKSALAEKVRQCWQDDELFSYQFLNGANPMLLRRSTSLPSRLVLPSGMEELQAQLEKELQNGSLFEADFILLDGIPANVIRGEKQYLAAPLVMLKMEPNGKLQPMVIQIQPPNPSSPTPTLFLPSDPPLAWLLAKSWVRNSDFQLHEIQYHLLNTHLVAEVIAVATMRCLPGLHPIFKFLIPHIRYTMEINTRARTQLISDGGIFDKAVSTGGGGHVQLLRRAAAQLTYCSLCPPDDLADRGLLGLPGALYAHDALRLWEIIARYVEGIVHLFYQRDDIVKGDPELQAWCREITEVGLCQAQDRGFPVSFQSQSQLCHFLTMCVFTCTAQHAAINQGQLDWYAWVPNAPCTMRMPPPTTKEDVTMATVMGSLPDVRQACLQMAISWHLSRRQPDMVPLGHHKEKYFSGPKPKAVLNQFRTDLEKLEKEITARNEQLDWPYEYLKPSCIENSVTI
#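 Purified human 12hLO (150 nM final) in 25 mM Hepes, 0.01% Triton X-100, pH 7.0 was preincubated 15 min at room temperature with compound. Then 40 uM arachidonic acid was added, 30 min. Hydroperoxide was read by Fe-XO absorbance ratio 573/405 nm.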
# A number is an active result; i = inactive; ? = inconclusive; nt = no result shown; ! = not confirmed by another sample. Unless noted, the call rests on the fitted dose curve; in most records, active means well fitted curve in the direction sought with a large enough effect; inconclusive means small, poorly fitted or top-dose-only effect, or another doubt; inactive means no such curve, though single readings can be large; an effect the other way counts as inactive or inconclusive.
SMILES,TDP1 cell noCPT,HT1080NT lethal,HT1080 IDH1KD tx,IL1B secr inh,TDP1 cell CPT,12-LOX inh
O=C(CN1C(=O)c2cccnc2Oc2ccc(Cl)cc21)NC1CCCC1,15µM,i,i,i,i,i
CCCCCn1c(CCNC(=O)CCC)nc2ccccc21,16µM,i,i,i,?,i
Cc1nc(N2CCN(C(=O)c3ccoc3)CC2)cc(C(F)(F)F)n1,nt,nt,nt,nt,nt,i
Cc1occc1C(=O)NNC(=O)Nc1ccc(Cl)c(Cl)c1,?,i,i,i,15µM,i
Cc1ccc(NC(=S)N(CCCN2CCCC2)Cc2cccn2Cc2ccc(Cl)cc2)cc1C,20.6µM,i,i,i,?,i
CC(C)c1[nH]nc2c1C(c1cccs1)C(C#N)=C(N)O2 (configuration not stated),?,?,i,-86.0,?,?
COc1ccc(C(=O)N/N=C/c2ccccc2C(=O)O)cc1OC,i,i,i,i,i,i
Cc1ccc(/C=C/c2onc(C)c2S(=O)(=O)N2CCC(C(=O)Nc3ccc(OC(F)(F)F)cc3)CC2)cc1,13µM,nt,nt,nt,11.6µM,i
Cc1cc(C(=O)CSc2nc3ccccc3o2)c(C)n1CC(F)(F)F,nt,nt,nt,nt,nt,i
CC1(C)CC2CC(C)(CN2S(=O)(=O)c2cccc(N)c2)C1 (configuration not stated),?,i,i,i,?,i
Nc1nonc1-c1nc2ccccc2n1CC(=O)N/N=C\c1ccc(-c2ccc(Cl)cc2)o1,3.7µM,i,i,?,7.3µM,i
Nc1nonc1-c1nc2ccccc2n1Cc1ccc(Cl)cc1,i,i,i,i,i,?
COc1ccc(C(=O)NCCn2cc(SCC(=O)Nc3cccc(C)c3)c3ccccc32)cc1,?,nt,nt,nt,16µM,i
COc1ccc(-c2c(C)nn3c(N4CCN(Cc5ccccc5)CC4)cc(C)nc23)cc1OC,23µM,i,i,i,23µM,i
CC1(c2ccccc2)N(Cc2ccccc2)C(=O)OC12CCN(Cc1ccc(C#N)cc1)CC2 (configuration not stated),nt,nt,nt,nt,nt,i
CCCS(=O)(=O)N1C[C@@H](Oc2ccccc2)C[C@@H]1C(=O)N1CCOCC1,nt,nt,nt,nt,nt,i
Cc1cccc(OCCCC(=O)NNC(=O)c2ccncc2)c1,i,i,i,i,i,i
CCCCCCCn1c(SCC(=O)c2ccccc2)nc2c1c(=O)[nH]c(=O)n2C,nt,nt,nt,nt,nt,i
CNC(=O)c1c(NC(=O)c2ccc(S(=O)(=O)N3CCCC(C)C3)cc2)sc2c1CCC2 (configuration not stated),18.4µM,nt,nt,nt,20.6µM,i
COc1ccccc1Cc1c(-c2ccccc2)nc2ccc(Br)cn12,13µM,?,?,i,15µM,?
COc1ccccc1-c1coc2cc(OS(C)(=O)=O)ccc2c1=O,nt,nt,nt,nt,nt,i
Cc1noc(C)c1S(=O)(=O)N1CCC(C(=O)NC2CCN(Cc3ccccc3)CC2)CC1,11µM,i,?,i,?,i
O=C(O)C[C@@H]1CCN(C(=O)c2ccc(F)cc2)C[C@@H]1CCN1CCCCC1,nt,nt,nt,nt,nt,i
N#Cc1cccc(CN2CCCC(c3nc(-c4cccnc4)no3)CCNC(=O)CC2)c1 (configuration not stated),nt,nt,nt,nt,nt,i
CC(C)(C)C(=O)NCCc1nc2ccccc2n1CCCCOc1ccccc1,16µM,nt,nt,nt,?,i
CC(C)C[C@@H](C(=O)NCc1ccco1)N1C(=O)N2CCc3c([nH]c4ccccc34)[C@@]2(C)C1=O,5.17µM,i,i,i,?,i
Cc1cc(NC(=O)Nc2nnc(N3CCCCC3)s2)ccc1Br,?,nt,nt,nt,?,i
C[C@@H](C(=O)NCCc1ccc(F)cc1)N1C(=O)N2CCc3c([nH]c4ccccc34)[C@@]2(C)C1=O,11.6µM,i,i,i,11.6µM,i
COc1ccccc1Cc1c(C(C)(C)C)nc2cc(C)c(Br)c(C)n12,16µM,i,i,i,26µM,?
CC(C)CNC(=O)N1CCC(Oc2ncccc2C(=O)N2CCOCC2)C1 (configuration not stated),nt,nt,nt,nt,nt,i

# From PubChem BioAssay
